Measurements from PubChem BioAssay AID588342 (National Center for Advancing Translational Sciences (NCATS), 2011).
Out of some 360,000 compounds screened, about 25,000 (6.9%) were called active. Inconclusive results (about 9%) are left out. The list comes from a sample in which actives are over-represented; it also holds similar structures and randomly drawn compounds. Values without a mark were called inactive. Calls follow the shape of the dose curve; as a rule, active = well fitted inhibition curve with a large enough effect; inconclusive = small, poorly fitted or top-dose-only effect; inactive = flat fitted curve, though single readings scatter.

What follows are compounds tested against Luciferin 4-monooxygenase (Photinus pyralis) (UniProt P08659) (assay: qHTS profiling assay for firefly luciferase inhibitor/activator using purifed enzyme and Km concentrations of substrates (counterscreen for miR-21 project)). Details: purified FLuc, luminescence inhibition; series mostly up to 57.5 µM; activity change, negative = inhibition: at the top concentration.
In short: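 Purified P. pyralis luciferase, 10 nM final, with Km-level 10 uM D-luciferin and 10 uM ATP in 50 mM Tris acetate pH 7.5, 10 mM Mg acetate, 0.01% Tween-20, 0.05% BSA; 6-point qHTS titration about 60 µM downward; luminescence read.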
Also: nearly all actives have a fitted effect of over 55% in size.
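For activity change, negative = inhibition in this document: plate controls were vehicle for no effect and reference inhibitor for full effect.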
Potency is read from the fitted curve at half-maximal effect.

Sequence of Luciferin 4-monooxygenase (Photinus pyralis) (P08659 whole entry, looked up): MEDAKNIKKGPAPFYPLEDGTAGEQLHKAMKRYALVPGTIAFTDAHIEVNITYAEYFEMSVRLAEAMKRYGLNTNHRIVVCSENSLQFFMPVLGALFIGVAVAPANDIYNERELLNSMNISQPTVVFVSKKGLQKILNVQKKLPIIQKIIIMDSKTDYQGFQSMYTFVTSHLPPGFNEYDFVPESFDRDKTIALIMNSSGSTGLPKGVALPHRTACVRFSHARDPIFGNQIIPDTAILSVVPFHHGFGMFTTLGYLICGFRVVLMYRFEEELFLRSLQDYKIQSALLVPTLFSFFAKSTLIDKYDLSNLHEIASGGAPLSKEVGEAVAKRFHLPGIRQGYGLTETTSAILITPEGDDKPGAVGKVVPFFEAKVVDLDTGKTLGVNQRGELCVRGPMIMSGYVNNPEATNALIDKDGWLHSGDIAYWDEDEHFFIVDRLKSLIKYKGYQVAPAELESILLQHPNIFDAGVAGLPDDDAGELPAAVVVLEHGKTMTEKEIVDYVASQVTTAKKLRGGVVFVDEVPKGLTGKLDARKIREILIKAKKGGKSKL

| SMILES | activity change, negative = inhibition | Potency |
| --- | --- | --- |
| NC(=O)N/N=C\c1cccs1 | 4.22% |  |
| Cc1ccc(-n2nc(CO)c(C(=O)NCCc3ccccc3)n2)cc1 | -0.322% |  |
| O=C(Nc1ccccc1)c1ccc2c(c1)OCCCO2 |  | 1.2 µM (active) |
| O=C1CCC(C(=O)N2CCN(c3ccccc3Cl)CC2)CN1CC1CCCCC1 (stereo not drawn) | -1.63% |  |
| O=S(=O)(c1cccc(S(=O)(=O)N2CCC(n3nnc4ccccc43)CC2)c1)N1CCCCC1 | 0.624% |  |
| COc1ccccc1C(=O)Nn1c(-c2cccs2)nc2ccccc2c1=O | 0.184% |  |
| CCN(Cc1ccccc1)S(=O)(=O)c1ccc2c(c1)CCCN2C(C)=O | -8.62% |  |
| Cc1ccc(-c2nn(CCC(=O)Nc3ccc(Cl)c(Cl)c3)c(=O)c3ccccc23)cc1 | -11.4% |  |
| CCCN(C(=O)Cn1cc(S(=O)(=O)N2CCN(c3ccccc3F)CC2)c2ccccc2c1=O)c1cccc(C)c1 | 0.802% |  |
| CCOc1cccc2c1OC1(CCCCC1)N1N=C(c3cccnc3)CC21 (stereo not drawn) |  | 19 µM (active) |
| COc1ccc(C2c3c(oc4ccccc4c3=O)C(=O)N2Cc2ccc3c(c2)OCO3)cc1 (stereo not drawn) | -4.43% |  |
| CN(CC#CCC(c1ccccc1)c1ccccc1)C(C)(C)C | 0.573% |  |
| COc1ccc(C)cc1S(=O)(=O)Nc1cc2c3c(c1)CCC(=O)N3CCC2 | 0.954% |  |
| Cc1nc(Nc2ccc3c(c2)OCCO3)c2nnn(Cc3ccccc3Cl)c2n1 |  | 26.9 µM (active) |
| COC(=O)/C(=C1\Oc2ccc(C(C)(C)C)cc2S1)C(F)(F)F |  | 3.79 µM (active) |
| Cc1ccc(S(=O)(=O)c2ccc(Cl)cc2)cc1S(=O)(=O)NC(C(=O)O)C(C)C (stereo not drawn) | -1.66% |  |
| O=C(OCc1cc(=O)n2nc(C3CC3)sc2n1)c1ccccc1Cl |  | 16.9 µM (active) |
| O=C(NCc1ccccc1)c1onc(CSc2nc3ccccc3[nH]2)c1C(=O)NCc1ccccc1 | 2.2% |  |
| C=CCNC(=O)c1csc(-c2ccccc2)n1 | -1.52% |  |
| Cc1cc(/C=N/NC(=O)c2cccnc2)c(C)n1CC(C)C |  | 7.57 µM (active) |
| CCn1c(SCC(=O)Nc2nccs2)nnc1-c1ccco1 | -1.53% |  |
| CC1CCCC(NC(=O)COC(=O)[C@@H]2CC(O)CN2S(=O)(=O)c2ccc3c(c2)OCCO3)C1C (stereo partly drawn) | -0.286% |  |

| SMILES | activity change, negative = inhibition | Potency |
| --- | --- | --- |
| CCCCS(=O)(=O)c1oc(-c2cccs2)nc1S(=O)(=O)c1ccccc1 | -0.854% |  |
| O=C(O)c1ccc(/C=N/NC(=S)NCc2ccccc2)cc1 | -4% |  |
| Cc1c(NC(=O)c2cccnc2)c(=O)n(-c2ccccc2)n1C | 0.783% |  |
| CC(=O)c1sc(N2C(=O)c3oc4ccccc4c(=O)c3C2c2ccc(C)cc2)nc1C (stereo not drawn) | 4.04% |  |
| C=CCN(C(=O)Nc1ccc2c(c1)nc(C)n2C)c1ccccc1 |  | 15.1 µM (active) |
| COc1ccc(C(=O)C[n+]2ccc(N)c(C)c2C)cc1 | -11.6% |  |
| Nc1c(Cl)cc(S(N)(=O)=O)cc1S(N)(=O)=O | 1.02% |  |
| Cc1ccc2cccc(NC(=O)C(C)Oc3ccc(C)c(C)c3)c2n1 (stereo not drawn) | -7.04% |  |
| COc1ccc2c(CC(=O)OCC(=O)Nc3ccccc3[N+](=O)[O-])coc2c1 | -0.294% |  |
| Cc1ccc2nc(-c3ccc(SCC(=O)Nc4cc(C)on4)nc3)[nH]c2c1 |  | 0.757 µM (active) |
| COCCN(CCOC)c1nc(N)c2c(N)nc3c(c2c1C#N)CC(=O)N3Cc1ccc(Cl)cc1 | 3.37% |  |
| COC(=O)[C@@H]1CCCN1C(=O)c1cc(COc2cccc3cccnc23)on1 | -2.66% |  |
| O=C(C1CCC1)N1CCN(S(=O)(=O)c2ccc([N+](=O)[O-])cc2)CC1 | 3.04% |  |
| CN(c1ccccc1)S(=O)(=O)c1cccc(NC(=O)Cc2c(F)cccc2Cl)c1 | -5.92% |  |
| Cn1cc[n+](C)c1COc1ccc(C=O)cc1 | -0.526% |  |
| Cc1c(Cl)cccc1NC(=O)CCS(=O)(=O)c1ccc2c(c1)oc(=O)n2C | -5.67% |  |
| O=C(NCCC1=CCCCC1)c1ccc2c(c1)N(Cc1ccccc1F)C(=O)c1ccccc1S2(=O)=O | -0.544% |  |
| CCN(CC)c1ccc(C(=O)Nn2c(C)nc3ccccc3c2=O)cc1 | -4.86% |  |
| CC(=O)Nc1ccccc1NC(=O)c1cc(C)cc(C)c1 | 3.27% |  |
| CCc1nnc(SCc2nc(-c3cccc(C)c3)oc2C)c2cc3sc(C)cc3n12 | -0.968% |  |
| Cc1ccc2c(=O)c(C(=O)c3ccc(F)cc3)cn(CC(=O)NC3CCCCC3)c2n1 | -0.59% |  |
| CCCn1c(C)cc(/C=C(\C#N)C(=O)OCC(=O)Nc2cc(OC)c(OC)c(OC)c2)c1C |  | 13.5 µM (active) |

| SMILES | activity change, negative = inhibition | Potency |
| --- | --- | --- |
| CN(C)c1nnnn1-c1ccc(Cl)cc1 | -2.83% |  |
| CCC1(CC)NC(=O)N(CC(=O)OCC(=O)c2cc(C)c(C)cc2C)C1=O | 2.66% |  |
| CSc1nc(Nc2ccc(F)cc2)cc(-c2ccccc2)n1 | -13% |  |
| Cc1ccc2c(CN3CCN(S(=O)(=O)c4ccccc4C(F)(F)F)CC3)cc(=O)oc2c1 | -1.82% |  |
| O=C(CNC(=O)C1COc2ccccc2O1)N/N=C/c1cc(Br)c(O)c(Br)c1 (stereo not drawn) | -14.6% |  |
| COc1ccc2c(c1)CCC/C2=N\OC(=O)c1ccccc1F |  | 12 µM (active) |
| CCOC(=O)c1c(NC(=O)c2ccc(N3CCOCC3)c([N+](=O)[O-])c2)sc(C)c1C | 0.104% |  |
| CSc1nccc(NC(=O)c2ccc(C(C)(C)C)cc2)n1 |  | 1.9 µM (active) |
| CCOc1ccc(C(NC(=O)c2cc(OC)c(OC)c(OC)c2)c2cc(Cl)c3cccnc3c2O)cc1 (stereo not drawn) | -4.4% |  |
| CCOc1ccc(N2C(=O)CSC2=NC#N)cc1 | -1.46% |  |
| Cc1cc(C)cc(NC(=O)CN2C(=O)c3ccccc3C2=O)c1 | -1.43% |  |
| CC1(C)CC(=O)C=C(c2cccc3c2Oc2ccccc2S3)C1 | -3.41% |  |
| Cc1cccc(OCC(=O)Nc2ccc(C(=O)O)cc2NC(=O)COc2cccc(C)c2)c1 | 0.888% |  |
| COc1cccc(-c2coc3cc4oc(=O)c(CC(=O)O)c(C)c4cc23)c1 |  | 19 µM (active) |
| Cc1ccnc(N2CCCC(C(=O)Nc3cc(F)ccc3C)C2)n1 (stereo not drawn) | 5.94% |  |
| Clc1ccc(-c2cc(-c3ccccn3)on2)c(Cl)c1 |  | 0.0757 µM (active) |
| CC(=O)c1ccc(N2Cc3ccccc3C2)cc1 |  | 10.7 µM (active) |
| COc1ccc(/C=C2\SC(=S)N(CCC(=O)Nc3cccc(C(=O)O)c3)C2=O)cc1OC |  | 6.75 µM (active) |
| Cc1cnc(NC(=O)c2ccc(Cl)nc2)s1 |  | 12 µM (active) |
| S=C(NCCc1ccccc1)N1CCCCC1 |  | 16.9 µM (active) |
| Cc1ccnc(NC(=O)CCCOc2ccccc2)c1 | 3.66% |  |
| COc1ccc(C(=O)COC(=O)CCCC(=O)Nc2cc(C(F)(F)F)ccc2Cl)cc1 |  | 2.13 µM (active) |

| SMILES | activity change, negative = inhibition | Potency |
| --- | --- | --- |
| Cc1ccc(Cl)cc1N1CCN(S(=O)(=O)c2cc3[nH]c(=O)c(=O)[nH]c3cc2C)CC1 | -6.22% |  |
| O=c1c2ccccc2ccc2ccc(P(=O)(O)O)cc12 | 2.5% |  |
| Cc1cc(Cl)ccc1OCC(=O)N(Cc1ccc(N(C)C)cc1)C1CCS(=O)(=O)C1 (stereo not drawn) | -12.5% |  |
| COc1cccc(C(=O)NNC(=O)/C=C/c2ccccc2)c1 | 0.538% |  |
| O=C(O)c1ccc2c3c(cccc13)C(=O)N(OS(=O)(=O)c1ccccc1)C2=O |  | 26.9 µM (active) |
| COc1ccccc1Nc1nnc(SC(C)C(=O)NC2CC2)s1 (stereo not drawn) | 3.74% |  |
| O=S(=O)(c1ccc(Br)cc1)c1nnn2c1nc(NC1CCCCCC1)c1sccc12 | -3.5% |  |
| CCc1nc2ccccc2c(C(=O)NCc2ccc(OC)cc2)c1C | 5.53% |  |
| Cc1ccc(C(=O)Nc2c(C(=O)NC(C)(C)C)oc3ccccc23)cc1 | 2.44% |  |
| Cc1ccc(C)c(N2CCN(S(=O)(=O)c3ccc4c(c3)C(C(C)C)C(=O)N4)CC2)c1 (stereo not drawn) | -12.1% |  |
| N#Cc1nc(/C=C/c2ccc(F)cc2)oc1NCc1ccc(F)cc1 | -12.8% |  |
| CCN(CC)CCNC(=O)c1ccc(NS(=O)(=O)c2ccc3c(c2)OCCO3)cc1 | 5.41% |  |
| CC(C)c1ccc(-c2nn[nH]n2)cc1 |  | 6.01 µM (active) |
| COc1ccc(/C=C/c2nc(C#N)c(NCc3ccc(F)cc3)o2)cc1OC | -8.93% |  |
| Cc1ccccc1CN1CCC(CNC(=O)c2cc3ccc4cccnc4c3[nH]2)CC1 | -4.76% |  |
| O=C(c1ccc(Cl)cc1)n1nc(-c2cccnc2)nc1NCc1ccc(F)cc1 | -0.314% |  |
| Cc1ccc(NC(=O)CN2C(=O)C(c3ccc(F)cc3)=NC23CCCCCC3)c(C)c1 | 4.17% |  |
| Cc1ccccc1OCCC(=O)OCC(=O)NCCc1ccc(S(N)(=O)=O)cc1 | 0.732% |  |
| COc1cccc(/C=C/C(=O)OCC(=O)N2CCN(c3ccccc3)CC2)c1 | -1.28% |  |
| COc1ccccc1C(=O)NC(=O)COC(=O)C1CC1 |  | 9.53 µM (active) |
| CC1CCCC(C)N1C(=O)CSc1nnnn1C1CCCC1 (stereo not drawn) | -15.9% |  |
| O=C1/C(=C/c2ccc3c(c2)OCO3)Oc2cc(OCC(=O)N3CC(O)C[C@H]3C(=O)O)ccc21 (stereo partly drawn) |  | 0.757 µM (active) |

| SMILES | activity change, negative = inhibition | Potency |
| --- | --- | --- |
| CC(C)CN(C(=O)c1ccc2c(c1)OCO2)C1CCS(=O)(=O)C1 (stereo not drawn) | 0.66% |  |
| CC(C)CC(=O)N/C(N)=N/c1nc2ccccc2s1 |  | 0.953 µM (active) |
| Cc1nc(-c2ccccc2)sc1-c1nc(-c2ccccc2)ncc1S(=O)(=O)c1ccccc1 | 0.487% |  |
| Cc1nc2ccccc2nc1N/N=C/c1ccc(O)cc1O |  | 12 µM (active) |
| COc1cccc(C(=O)NC2(C(F)(F)F)C(=O)Nc3c2c(=O)[nH]c(=O)n3-c2ccc(C)cc2)c1 (stereo not drawn) | -3.45% |  |
| CC(C)[C@H](NC(=O)OCc1ccccc1)C(=O)OCc1ccccc1 | -0.684% |  |
| COc1ccc2nc(NC(=O)NC3CCCCC3)sc2c1 |  | 9.53 µM (active) |
| COC(=O)CSc1nnc(NC(=O)CCc2ccccc2)s1 | 2.62% |  |
| O=C(CCc1nc(-c2ccccc2)no1)Nc1cccc(C(=O)NC2CC2)c1 | 0.236% |  |
| CN(CC(=O)Nc1cccc(F)c1)CC(=O)Nc1cccc([N+](=O)[O-])c1 | 6.15% |  |
| Cc1ccccc1CC1(CO)CCCN(C(=O)c2cc(-c3ccccc3)no2)C1 (stereo not drawn) | -8.7% |  |
| COc1ccc(C/C(C)=N/NC(=O)c2cc(C)oc2C)cc1 | -11.8% |  |
| Cc1cc(C(=O)Nc2nnc(C3CC3)s2)c(C)s1 |  | 13.5 µM (active) |
| CCC1=Nc2cc(C(=O)NCC(C)c3ccccc3)ccc2Sc2ccc(C)cc21 (stereo not drawn) | -8.78% |  |
| O=C(CNC(=O)OCc1ccccc1)NC1CCCCNC1=O (stereo not drawn) | -1.31% |  |
| COc1ccc(C)cc1-n1c(-c2ccc(C)cc2)cc2c1CC(C)(C)CC2=O | 5.93% |  |
| CCC(C(=O)Nc1cc(OC)ccc1OC)n1c(=O)c(C(F)(F)F)nc2ccccc21 (stereo not drawn) | -0.546% |  |
| CCCSc1nsc(N)n1 | 1.46% |  |
| Cc1cccc(NC(=O)c2ccccc2NC(=O)C(C)(C)C)n1 | 12.6% |  |
| Cc1cccc(OCCC(=O)Nc2ccccc2C(N)=O)c1 | -0.608% |  |
